# Data from PubChem BioAssay (NCATS).
# Where “and” joins values, the source holds several entries; their conditions need not be identical. Identical values can stand only once. Unmarked numbers belong to inactive results. Records with an inconclusive call do not appear. A call without a number means that no potency is given here. Calls of active or inactive are those of the source. Unless noted, calls follow the shape of the dose curve; as a rule, active = well fitted curve in the direction sought with a large enough effect; inconclusive = small, poorly fitted or top-dose-only effect, or another doubt; inactive = no such curve, though single readings can be large; an effect the other way counts as inactive or inconclusive.
# Key:
# astro = control astrocytes; test: Drug repurposing screens with cells derived from glioblastoma tumor samples (AID 1345199); conditions: viability, ATP luminescence, 48 h; series mostly up to 45.9 µM; also: nearly all actives have a fitted effect of over 40% in size; also: potency is read from the fitted curve at half-maximal effect
# Method in brief: (§1)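 Four patient lines of CD133+ GBM neurospheres were screened at several concentrations; hits were retested in those lines plus three slower-growing GBM lines, using 48-hour treatment and ATP-based viability.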
# [1] = as above; conditions: GBM patient neurospheres viability, ATP luminescence, 48 h
# Method in brief: as §1
# HeLa = test: Primary qHTS to identify gynecologic anti-cancer compounds using libraries of approved drugs and bioactive compounds (AID 1345084); conditions: Gynecologic cancer cell panel viability, ATPlite luminescence, 48 h; series mostly up to 57.5 µM; also: nearly all actives have a fitted effect of over 55% in size; also: potency is read from the fitted curve at half-maximal effect
# Method in brief: (§2)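 Cells, 1,000 per well, plated 16 h, then exposed 48 h at 37 C to compounds. Viability by ATPlite luminescence after 15 min at room temperature.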
# Hek293T = test: as above; conditions: Gynecologic cancer cell panel viability, ATPlite luminescence, 48 h, control line for the selectivity index; series mostly up to 57.5 µM
# Method in brief: as §2
# JEG-3 = test: as above; conditions: Gynecologic cancer cell panel viability, ATPlite luminescence, 48 h; series mostly up to 57.5 µM
# Method in brief: as §2
# OV90 = test: as above; conditions: Gynecologic cancer cell panel viability, ATPlite luminescence, 48 h; series mostly up to 57.5 µM
# Method in brief: as §2
# PA-1 = test: as above; conditions: Gynecologic cancer cell panel viability, ATPlite luminescence, 48 h; series mostly up to 57.5 µM
# Method in brief: as §2
# SKOV3 = test: as above; conditions: Gynecologic cancer cell panel viability, ATPlite luminescence, 48 h; series mostly up to 57.5 µM
# Method in brief: as §2
# Tov-21-G = test: as above; conditions: Gynecologic cancer cell panel viability, ATPlite luminescence, 48 h; series mostly up to 57.5 µM
# Method in brief: as §2
# Tov112D = test: as above; conditions: Gynecologic cancer cell panel viability, ATPlite luminescence, 48 h; series mostly up to 57.5 µM
# Method in brief: as §2
# [2] = target: Nuclear receptor subfamily 1 group I member 2 (Rattus norvegicus) (UniProt Q9R1A7); test: qHTS assay for small molecule activators of the rat pregnane X receptor (rPXR) signaling pathway (AID 651751; call rule not given here); conditions: rPXR reporter cells, luciferase (One-Glo), 24 h
# Nuclear receptor subfamily 1 group I member 2 (Rattus norvegicus), sequence (Q9R1A7 whole entry, looked up): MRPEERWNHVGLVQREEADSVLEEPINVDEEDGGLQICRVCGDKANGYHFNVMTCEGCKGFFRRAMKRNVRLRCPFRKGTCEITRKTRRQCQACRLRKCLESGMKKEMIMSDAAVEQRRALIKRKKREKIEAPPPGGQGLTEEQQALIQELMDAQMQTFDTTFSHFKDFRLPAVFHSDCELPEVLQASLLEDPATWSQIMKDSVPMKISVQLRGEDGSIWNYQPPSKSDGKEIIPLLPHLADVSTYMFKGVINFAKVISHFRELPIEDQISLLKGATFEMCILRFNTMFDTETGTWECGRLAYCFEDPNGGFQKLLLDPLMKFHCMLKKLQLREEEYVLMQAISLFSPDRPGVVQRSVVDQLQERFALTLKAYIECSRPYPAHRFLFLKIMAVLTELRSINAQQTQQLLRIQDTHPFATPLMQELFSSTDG
# [3] = qHTS assay to identify inhibitors of the type 1 interferon - major histocompatibility complex class I in skeletal muscle: Counter screen cell viability and HiBit confirmation (AID 1347412); conditions: iHSKM muscle cells + IFN-b, HiBiT or CellTiter-Glo, 24 h, at 45.9 µM (top of the series); also: nearly all actives have a fitted effect of over 60% in size
# Method in brief: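 Luminescence read-out: Nano-Glo HiBiT lytic signal from C-terminally HiBiT-tagged HLA-B in CRISPR-edited human myoblasts, plus CellTiter Glo ATP as viability counter screen. IFN-beta 4.0 ng/ml; 24 hrs treatment at 37 C, 5% CO2.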
# Es-2 = test: Primary qHTS to identify gynecologic anti-cancer compounds using libraries of approved drugs and bioactive compounds (AID 1345084); conditions: Gynecologic cancer cell panel viability, ATPlite luminescence, 48 h; series mostly up to 57.5 µM; also: nearly all actives have a fitted effect of over 55% in size; also: potency is read from the fitted curve at half-maximal effect
# Method in brief: as §2
# [4] = qHTS assay for small molecule activators of the human pregnane X receptor (PXR) signaling pathway (AID 720659; call rule not given here)
# [5] = at 45.9 µM (top of the series), tumour line B
# [6] = at 45.9 µM (top of the series), tumour line D
# [7] = at 46.1 µM (top of the series), tumour line C
compound,measurement,setting,value
O=P(O)(O)C(O)(Cn1ccnc1)P(=O)(O)O,Potency,astro,inactive
CCOC(=O)C1=C[C@@H](OC(CC)CC)[C@H](NC(C)=O)[C@@H](N)C1,"activity, negative = cell killing",[1]; [5],-10.4%
same,"activity, negative = cell killing",[1]; [6],-1.97%
same,"activity, negative = cell killing",[1]; [7],5.2%
same,Potency,astro,inactive
OC(CN1CCN(c2cccc(Cl)c2)CC1)C(c1ccccc1)c1ccccc1 (stereo not given),Potency,HeLa,inactive
same,Potency,Hek293T,inactive
same,Potency,JEG-3,inactive
same,Potency,OV90,inactive
same,Potency,PA-1,inactive
same,Potency,SKOV3,inactive
same,Potency,Tov-21-G,inactive
same,Potency,Tov112D,inactive
COC1=C(OC)C(=O)C(CCCCCCCCCCO)=C(C)C1=O,Potency,HeLa,inactive
same,Potency,OV90,inactive
same,Potency,SKOV3,inactive
same,Potency,Tov-21-G,inactive
same,"activity, negative = cell killing",[1]; [5],-9.04%
same,"activity, negative = cell killing",[1]; [7],1.43%
O=c1oc2cc(O)ccc2s1,"activity, negative = cell killing",[1]; [5],-24%
same,Potency,[1]; tumour line C,23.1 µM (active)
same,Potency,astro,inactive
O=C(CS(=O)Cc1ccco1)NCC=CCOc1cc(CN2CCCCC2)ccn1 (stereo not given),"activity, negative = cell killing",[1]; [5],-14.1%
same,"activity, negative = cell killing",[1]; [6],-2.16%
same,"activity, negative = cell killing",[1]; [7],-28%
same,Potency,[1]; tumour line A,25.1 µM (active)
same,Potency,astro,inactive
CCCCCCCCCCCCCCCCCCCCCCO,"activity, negative = cell killing",[1]; [5],-4.68%
same,"activity, negative = cell killing",[1]; [6],1.13%
same,"activity, negative = cell killing","[1]; at 46 µM (top of the series), tumour line A",-31.4%
same,"activity, negative = cell killing",[1]; [7],4.25%
same,Potency,astro,inactive
Cc1cc(O)c2c(c1)C(=O)c1cc(O)cc(O)c1C2=O,max response,[2],1.52% and -0.614%
COC(=O)C1=C(C)NC(C)=C(C(=O)OCCCN2CCC(c3ccccc3)(c3ccccc3)CC2)C1c1cccc([N+](=O)[O-])c1 (stereo not given),Potency,HeLa,inactive
same,Potency,JEG-3,inactive
same,Potency,Tov-21-G,inactive
same,Potency,Tov112D,inactive
same,Potency,astro,17.8 µM (active)
same,"activity change, negative = inhibition",[3]; HiBiT,4.03%
same,"activity change, negative = inhibition",[3]; Viability,-24.5%
O=C(O)c1cccnc1Nc1cccc(C(F)(F)F)c1,Potency,Es-2,inactive
same,Potency,Hek293T,inactive
same,Potency,JEG-3,inactive
same,Potency,PA-1,inactive
same,Potency,SKOV3,inactive
same,Potency,Tov-21-G,inactive
same,Potency,Tov112D,inactive
CC(=O)N1CCN(c2ccc(OC[C@H]3CO[C@](Cn4ccnc4)(c4ccc(Cl)cc4Cl)O3)cc2)CC1,Potency,astro,inactive
same,max response,[2],-5.89%
same,outcome,[4],inactive
CCCS(=O)c1ccc2nc(NC(=O)OC)[nH]c2c1 (stereo not given),Potency,Es-2,inactive
same,Potency,JEG-3,inactive
same,Potency,OV90,inactive
same,Potency,PA-1,14.1 µM (active)
same,Potency,Tov112D,8.91 µM (active)
